# Assay outcomes as filed in PubChem.
# Shn3 3UTR inh: inhibitors of Schnurri-3 3'UTR reporter in osteoblasts. Clone20 osteoblast Shn3 3'UTR firefly luciferase, 24 h. inhibition, % at 12.5 µM. 0.52% of 360,000 active;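 active means mean inhibition of at least 75% with every replicate also reaching 75%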;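 further: 0% = median of neutral control wells and 100% = pilot-screen positive control compound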
# 697 NFkB inh: inhibitors of the PMA/ionomycin-induced NF-kB reporter in 697 B cells; 697 B-cell NF-kB luciferase reporter, 16 h; inhibition, % at 4 µM; 0.33% of 330,000 active; AID 435022; in the data active means inhibition above about 35%
# TRPM1 prom inh: MITF TRPM1 promoter inhibition in SK-MEL-5 cells | SK-MEL-5 TRPM1 promoter luciferase, 24 h | inhibition, % at 12.5 µM | 0.83% of 330,000 active;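 active means mean inhibition across replicates of 60% or more, whatever share of single replicates reaches that level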
# Jurkat NFkB inh: inhibitors of the PMA/ionomycin-induced NF-kB reporter in Jurkat cells; PMA/ionomycin-induced NF-kB luciferase reporter, luminescence; inhibition, % at 4 µM; 0.53% of 330,000 active; in the data active means inhibition above about 50%
# LMP1 NFkB inh: reduces LMP1-driven NF-kappaB luciferase signal; LMP1-induced NF-kappaB luciferase reporter cells, luminescence; inhibition, % at 12.5 µM; 0.69% of 350,000 active; in the data active means inhibition above about 41%;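 further: 0% = neutral control wells and 100% = reference inhibitor control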
# Gli-Sufu antag: Gli-Sufu pathway antagonism; inhibition, % at 5 µM; 0.74% of 340,000 active; Sufu-KO-LIGHT fibroblasts, Gli luciferase reporter luminescence;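 active means inhibition above about 55%, limit read from the data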;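 further: 0% = DMSO-treated cells and 100% = wells with medium but no cells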
# Gli antag conf: Gli-SUFU antagonism confirmation, single concentration; shares compounds with Gli-Sufu antag; Sufu-KO-LIGHT cells, Gli luciferase reporter, luminescence; inhibition, % at 5 µM; 40% of 2,500 active;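 active means mean inhibition at 5 µM reaching about 45%, limit read from the data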;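 further: plate controls were DMSO-treated cells for no effect and wells lacking cells for full effect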
# SufuKO cytotox: counter-screen for Gli-SUFU antagonists: cytotoxicity; 32% of 2,500 active; Sufu-KO-LIGHT cells cytotoxicity, ATP luminescence; cytotoxicity, % at 5 µM; AID 651994; shares compounds with Gli-Sufu antag;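 active means mean cytotoxicity at 5 µM above about 25%, limit read from the data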;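 further: cells exposed to compound overnight for roughly 16 to 18 hours; plate controls were DMSO wells with cells for no effect and medium without cells for full effect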
# Wnt3a cs: counter-screen for Gli-SUFU antagonists: Wnt3a reporter inhibition; inhibition, % at 6.25 µM; AID 651995; Wnt-LIGHT cells, Wnt3a-driven luciferase reporter, luminescence; 20% of 2,500 active; shares compounds with Gli-Sufu antag;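 active means mean inhibition above about 25%, limit read from the data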
# * marks the source's active call; other numbers are inactive results; ? = inconclusive; / = no result given. Most compounds without a hit are left out; they make up all but 2.3% or so of the library.
SMILES,Shn3 3UTR inh,697 NFkB inh,TRPM1 prom inh,Jurkat NFkB inh,LMP1 NFkB inh,Gli-Sufu antag,Gli antag conf,SufuKO cytotox,Wnt3a cs
CCCCCCCCCCOC(=O)Cn1c(COc2cccc(C)c2)[n+](C)c2ccccc21,59,6,47,35,-4,/,/,/,/
CCOC(=O)c1c(NC(=O)C(=O)N/N=C/c2ccccc2O)sc2c1CCCCC2,94*,-3,?,12,11,70*,75*,17,20
Cc1cc(C)cc(N(CC(=O)N2CCc3ccccc32)S(=O)(=O)c2c(C)noc2C)c1,-4,20,2,8,-3,1,/,/,/
O=C(CNC(=O)c1cc2ccccc2o1)NCc1cccs1,-12,-2,-10,1,-11,-5,/,/,/
O=C(NCC(=O)N(c1ccc(Cl)cc1)C(C(=O)NC1CCCC1)c1cccnc1)c1ccco1 (stereo not drawn),-1,2,2,2,0,-3,/,/,/
Cc1c(CCOC(=O)CC23CC4CC(CC(C4)C2)C3)sc[n+]1Cc1ccccc1,25,-24,18,7,0,54,58*,32*,-49
O=C(NCC1COc2ccccc2O1)c1c[nH]c2ccc(S(=O)(=O)N3CCOCC3)cc2c1=O (stereo not drawn),0,/,-3,/,4,0,/,/,/
COc1ccc(-c2cn[nH]c2-c2ccc(OCc3ccccc3)cc2O)cc1,13,11,-3,15,20,2,/,/,/
CC[n+]1ccc(/C=C2\Sc3ccccc3N2CCCS(=O)(=O)[O-])c2ccccc21,67,14,8,-4,-5,-2,/,/,/
COc1ccc(-c2nn(-c3ccccc3)cc2C=O)cc1[N+](=O)[O-],-5,22,-11,-14,1,55*,14,33*,9
COc1ccc(C(=O)NC2CC3CCCC(C2)N3Cc2ccccc2)cc1OC (stereo not drawn),0,1,0,2,-13,57*,11,-5,-29
O=C(CCCc1ccccc1)NC1CC1,-12,-8,-6,13,1,-11,/,/,/
O=C(COC(=O)/C=C/c1ccc2c(c1)OCO2)NCc1ccc(F)cc1,-9,/,/,/,4,/,/,/,/
Cc1cc(C(=O)CSc2nc3ccccc3c(=O)n2C)c(C)n1Cc1ccc2c(c1)OCO2,67,-15,39,37,23,73*,78*,38*,49*
C/C(=N\NC(=O)c1nnn(-c2nonc2N)c1C(C)C)c1ccc2ccccc2c1,-3,-82,-8,-24,-5,60*,11,28*,20
CC(C)OC(=O)c1nnc(-c2ccccc2)nc1OC(C)C,7,4,19,24,6,5,/,/,/
CC(C)C[C@H]1CNC(=S)N1CC1CCCN1C[C@H](CC(C)C)N1C[C@H](Cc2ccc(O)cc2)N(CC2CCCCCC2)C1=S (stereo partly drawn),8,/,11,/,8,7,/,/,/
O=C(O)C1CC(=O)N(CCc2ccccc2)C1 (stereo not drawn),-21,-15,-3,6,-7,0,/,/,/
Cc1cc(=O)[nH]c(N=N/C(=N/Nc2ccc(O)cc2)c2ccccc2)n1,-37,-48,-28,-37,-11,16,/,/,/
Cc1ccccc1CNC(=O)CCNS(=O)(=O)c1ccc(OC(F)(F)F)cc1,1,8,6,-1,5,94*,12,23,-26
CSc1cccc(NS(=O)(=O)c2ccc3c(c2)CCN3C(C)=O)c1,89*,7,24,33,24,71*,60*,30*,27*
CCOC(=O)N1CCC(n2c(SCC(=O)Nc3nccs3)nc3ccsc3c2=O)CC1,8,12,9,7,-6,18,/,/,/
Cc1nc2ccc(NS(=O)(=O)c3ccc(F)c(C)c3)cc2[nH]1,64,-21,2,27,6,62*,49*,21,27*
Cc1ccc(C[n+]2cccc(-c3ccccc3)c2)c(C)c1,81,28,39,19,12,84*,84*,21,56*
CCc1ccc(/C=N/NC(=O)c2cc(-c3ccccc3OC)nc3ccccc23)s1,-4,-3,12,-9,-3,2,/,/,/
SMILES,Shn3 3UTR inh,697 NFkB inh,TRPM1 prom inh,Jurkat NFkB inh,LMP1 NFkB inh,Gli-Sufu antag,Gli antag conf,SufuKO cytotox,Wnt3a cs
CN1CCN(C(=O)c2ccccc2NS(=O)(=O)c2ccc(F)cc2)CC1,1,6,-3,-4,-3,-2,/,/,/
Cc1nn(CCCC(=O)Nc2cc(Oc3ccccc3)cc([N+](=O)[O-])c2)c(C)c1[N+](=O)[O-],2,-20,1,15,-1,5,/,/,/
Cc1cccc(OCCn2cc(/C=N/NC(=O)c3ccncc3)c3ccccc32)c1,0,-10,-7,4,8,96*,27,29*,-13
Cc1cc([N+](=O)[O-])nn1CC(=O)Nc1ccc(Cl)cn1,22,9,-8,4,-2,0,/,/,/
Cc1ccsc1C(=O)OCC(=O)N1CCN(C(=O)c2ccco2)CC1,-24,7,-12,1,-1,-17,/,/,/
Cc1nc2ncnn2c(N2CCN(S(=O)(=O)c3ccc(Br)cc3)CC2)c1C,70,-46,18,32,18,57*,33,1,1
O=C(CNS(=O)(=O)c1c(Cl)cccc1Cl)N1CCCCCC1,9,6,5,-15,4,-15,/,/,/
O=C(CCc1nc2ccccc2c(=O)[nH]1)OCc1ccc(-c2ccccc2)cc1,12,18,13,-13,8,96*,21,4,-36
CCOc1cc(/C=N/O)ccc1OCc1ccc([N+](=O)[O-])cc1,-6,-5,-27,16,-9,-10,/,/,/
Cc1cc(NCc2ccccn2)nc2ccccc12,-6,-3,-2,-9,4,-2,/,/,/
O=C1OCCC1Sc1nnc(-c2ccc(Cl)cc2Cl)o1 (stereo not drawn),28,35,40,24,50*,53,67*,12,78*
CC(C)CC[n+]1ccn(-c2nc3ccccc3nc2[N-]S(=O)(=O)c2ccc(Cl)cc2)c1,10,20,5,0,-5,10,/,/,/
Cn1c(C(=O)NCC2CCCO2)cc2oc3ccccc3c21 (stereo not drawn),-39,-129,-49,-97,-20,-98,/,/,/
CCSc1ncc(Cl)c(C(=O)Nc2ccccc2OC)n1,9,1,12,1,-10,-5,/,/,/
CCCCN(CC)CCCNC(=O)c1cc2c(-c3ccc(OC)c(OC)c3)nn(C)c2s1,28,1,-35,-48,3,56*,17,11,-14
CCOC(=O)C1CCN(c2c(NCCCN3CCCCC3)c(=O)c2=O)CC1,-3,3,8,5,-3,5,/,/,/
